# In the supplement of paper PMC10933113:
# Test system: KeratinoSens (HaCaT ARE-luciferase) cells;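 active = curve rank above 3; inactive = curve rank 0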
# Experiment: Nrf2/ARE luciferase activation call in qHTS KeratinoSens assay (1 = active, 0 = inactive)
row,Structure (SMILES),Nrf2/ARE luciferase activation call
1,CCCC[n+]1ccc(C)cc1.O=S(=O)([O-])C(F)(F)F,not active ARE inducer (skin sensitizer alert) (inactive)
2,COc1ccc(CN(CCN(C)C)c2ccccn2)cc1.O=C(O)/C=C\C(=O)O,not active ARE inducer (skin sensitizer alert) (inactive)
3,CC1(C)S[C@@H]2[C@H](NC(=O)Cc3ccccc3)C(=O)N2[C@H]1C(=O)O.CC1(C)S[C@@H]2[C@H](NC(=O)Cc3ccccc3)C(=O)N2[C@H]1C(=O)O.c1ccc(CNCCNCc2ccccc2)cc1,not active ARE inducer (skin sensitizer alert) (inactive)
4,O=C(O)/C=C\C(=O)O.O=C(O)/C=C\C(=O)O.c1cc(CN2CCCCC2)cc(OCCCNc2nc3ccccc3s2)c1,not active ARE inducer (skin sensitizer alert) (inactive)
5,CCC1=C[C@@H]2C[N@](C1)Cc1c([nH]c3ccccc13)[C@@](C(=O)OC)(c1cc3c(cc1OC)N(C)[C@H]1[C@@](O)(C(=O)OC)[C@H](OC(C)=O)[C@]4(CC)C=CCN5CC[C@]31[C@@H]54)C2.O=C(O)C(O)C(O)C(=O)O.O=C(O)C(O)C(O)C(=O)O,active ARE inducer (skin sensitizer alert)
6,CCCC[n+]1cccc(C)c1.O=S(=O)([O-])C(F)(F)F,not active ARE inducer (skin sensitizer alert) (inactive)
7,CCCCCC[n+]1ccccc1.O=S(=O)([O-])C(F)(F)F,not active ARE inducer (skin sensitizer alert) (inactive)
8,CC(C)(C)NC[C@H](O)COc1nsnc1N1CCOCC1.O=C(O)/C=C\C(=O)O,not active ARE inducer (skin sensitizer alert) (inactive)
9,O=C(CCC1CCN(Cc2ccccc2)CC1)c1ccc2c(c1)NCCCC2.O=C(O)/C=C/C(=O)O,not active ARE inducer (skin sensitizer alert) (inactive)
10,C[n+]1c2cc(N)ccc2cc2ccc(N)cc21.Nc1ccc2cc3ccc(N)cc3nc2c1.[Cl-],active ARE inducer (skin sensitizer alert)
11,CCn1cc[n+](C)c1C.O=S(=O)([O-])C(F)(F)F,not active ARE inducer (skin sensitizer alert) (inactive)
12,C[C@@H](C1=C(CCN(C)C)Cc2ccccc21)c1ccccn1.O=C(O)/C=C\C(=O)O,not active ARE inducer (skin sensitizer alert) (inactive)
13,CN(CCOc1ccc(CC2SC(=O)NC2=O)cc1)c1ccccn1.O=C(O)/C=C\C(=O)O (stereo not given),not active ARE inducer (skin sensitizer alert) (inactive)
14,CCCC[n+]1ccccc1C.O=S(=O)([O-])C(F)(F)F,not active ARE inducer (skin sensitizer alert) (inactive)
15,Nc1c2c(nc3ccccc13)CCCC2O.O=C(O)/C=C\C(=O)O (stereo not given),not active ARE inducer (skin sensitizer alert) (inactive)
16,CCOC(=O)Nc1ccc(NCc2ccc(F)cc2)nc1N.O=C(O)/C=C\C(=O)O,not active ARE inducer (skin sensitizer alert) (inactive)
17,CN1C(C)(C)CCCC1(C)C.O=C(O)[C@@H](O)[C@H](O)C(=O)O,not active ARE inducer (skin sensitizer alert) (inactive)
18,CC[N+]1(C)CCCC1.O=S(=O)([O-])C(F)(F)F,not active ARE inducer (skin sensitizer alert) (inactive)

row,Structure (SMILES),Nrf2/ARE luciferase activation call
1,CC(C)NCC(O)COc1ccc(COCCOC(C)C)cc1.CC(C)NCC(O)COc1ccc(COCCOC(C)C)cc1.O=C(O)/C=C/C(=O)O (stereo not given),not active ARE inducer (skin sensitizer alert) (inactive)
2,CN1CCN(CCCN2c3ccccc3Sc3ccc(Cl)cc32)CC1.O=C(O)/C=C\C(=O)O.O=C(O)/C=C\C(=O)O,not active ARE inducer (skin sensitizer alert) (inactive)
3,Cc1ccsc1/C=C/C1=NCCCN1C.O=C(O)[C@@H](O)[C@@H](O)C(=O)O,not active ARE inducer (skin sensitizer alert) (inactive)
4,Cc1cc(C)[nH]c(=O)n1.O=C(Nc1ccc([N+](=O)[O-])cc1)Nc1ccc([N+](=O)[O-])cc1,not active ARE inducer (skin sensitizer alert) (inactive)
5,CCn1cc[n+](C)c1.O=S(=O)([O-])C(F)(F)F,not active ARE inducer (skin sensitizer alert) (inactive)
6,CCOCCn1c(N2CCCN(C)CC2)nc2ccccc21.O=C(O)/C=C/C(=O)O.O=C(O)/C=C/C(=O)O,not active ARE inducer (skin sensitizer alert) (inactive)
7,NC[C@H](O)c1ccc(O)c(O)c1.O=C(O)C(O)C(O)C(=O)O.O=C(O)C(O)C(O)C(=O)O,not active ARE inducer (skin sensitizer alert) (inactive)
8,COCCc1ccc(OCC(O)CNC(C)C)cc1.COCCc1ccc(OCC(O)CNC(C)C)cc1.O=C(O)[C@H](O)[C@@H](O)C(=O)O (stereo not given),not active ARE inducer (skin sensitizer alert) (inactive)
9,CCn1cc[n+](C)c1.Cc1ccc(S(=O)(=O)[O-])cc1,not active ARE inducer (skin sensitizer alert) (inactive)
10,CN(C)CCOc1ccccc1Cc1ccccc1.O=C(O)CC(O)(CC(=O)O)C(=O)O,not active ARE inducer (skin sensitizer alert) (inactive)
11,CCCC[N+]1(C)CCCC1.O=S(=O)([O-])C(F)(F)F,not active ARE inducer (skin sensitizer alert) (inactive)
12,CC(=O)c1ccc2c(c1)N(CCCN(C)C)c1ccccc1S2.O=C(O)/C=C\C(=O)O,not active ARE inducer (skin sensitizer alert) (inactive)
13,CCOCC(O)COc1ccc(NC(=O)CC[S+](C)C)cc1.Cc1ccc(S(=O)(=O)[O-])cc1 (stereo not given),not active ARE inducer (skin sensitizer alert) (inactive)
14,CO[C@@H]1COCC[C@@H]1[NH2+][C@@H]1CC[C@@](C(=O)N2CCc3ncc(C(F)(F)F)cc3C2)(C(C)C)C1.O=C([O-])CCC(=O)O,not active ARE inducer (skin sensitizer alert) (inactive)
15,CC[n+]1ccccc1.O=S(=O)([O-])C(F)(F)F,not active ARE inducer (skin sensitizer alert) (inactive)
16,CN(C)CCN(Cc1ccccc1)c1ccccn1.O=C(O)CC(O)(CC(=O)O)C(=O)O,not active ARE inducer (skin sensitizer alert) (inactive)
17,CN(C)CCOC(c1ccc(Cl)cc1)c1ccccn1.O=C(O)/C=C\C(=O)O (stereo not given),not active ARE inducer (skin sensitizer alert) (inactive)
